# Experimental data published in PubChem BioAssay (NCI).
# The panel holds about 83,000 compounds, 20% with a hit somewhere; the sample as a whole holds those more often.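 For each line, cells grew in 96-well plates with the test compound present at a single concentration for 48 hours.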 Values without a mark were called inactive. The source made the active and inactive calls. The calls were made as follows: active = growth percent below 10; inactive = the rest.
# How the values were obtained:
# Experiment in all cases: NCI-60 one-dose screen, 48 h (100 = growth as untreated, 0 = no growth, -100 = all killed)
# Conditions in all cases: 10 µM unless noted
# [1] = system: SR leukemia
# [2] = system: RPMI-8226 leukemia
# [3] = system: OVCAR-8 ovarian
# [4] = system: OVCAR-5 ovarian
# [5] = system: OVCAR-4 ovarian
# [6] = system: SK-OV-3 ovarian
# [7] = system: IGROV1 ovarian
# [8] = system: OVCAR-3 ovarian
# [9] = system: HS 578T breast
# [10] = system: NCI/ADR-RES ovarian
# [11] = system: T-47D breast
# [12] = system: BT-549 breast
# [13] = system: MDA-MB-435 melanoma
# [14] = system: SW-620 colon
# [15] = system: MCF7 breast
# [16] = system: HCT-116 colon
# [17] = system: HCC-2998 colon
# [18] = system: KM12 colon
Structure (SMILES),growth [1],growth [2],growth [3],growth [4],growth [5],growth [6],growth [7],growth [8],growth [9],growth [10],growth [11],growth [12],growth [13],growth [14],growth [15],growth [16],growth [17],growth [18]
CSc1ccc(-c2n[nH]nc2-c2cc3ccccc3s2)cc1,24.9%,40.1%,59.3%,95.3%,75.8%,52.7%,46.4%,26.5%,58.5%,22.8%,44.9%,46.8%,-19% (active),23.7%,27.7%,30.5%,82.3%,32.2%
OCc1ccc(N2CCc3cccc(F)c3C2)cc1Cl,87.6% [0.1 µM],71.4% [0.1 µM],91.4% [0.1 µM],-11.7% [0.1 µM] (active),32.7% [0.1 µM],72.5% [0.1 µM],21.2% [0.1 µM],11.8% [0.1 µM],99.2% [0.1 µM],87% [0.1 µM],1.88% [0.1 µM] (active),114% [0.1 µM],111% [0.1 µM],34.5% [0.1 µM],12.8% [0.1 µM],18.1% [0.1 µM],81% [0.1 µM],101% [0.1 µM]
CCOc1cc2ncc(C#N)c(Nc3ccc(F)c(Cl)c3)c2cc1NC(=O)CC1CCSS1 (stereo not given),-27.8% (active),-5.51% (active),-41.7% (active),-40.6% (active),-69.4% (active),-91.7% (active),-45.9% (active),-86.3% (active),-17.4% (active),-30.3% (active),-48.4% (active),-25.3% (active),-92.1% (active),-49% (active),-34.7% (active),-61.7% (active),-74% (active),-77.6% (active)
CN1CCN(Cc2ccc(NC(=O)c3cncc(C#Cc4cncn5ccnc45)c3)cc2C(F)(F)F)CC1,40.8%,54.9%,68.8%,48.4%,48.5%,88.9%,20.4%,83.8%,69.6%,93.6%,98.9%,60.8%,36.2%,32.2%,55.9%,7.73% (active),47.6%,19.7%
CN(C)c1ccc(N=Nc2ccccn2)c(O)c1,3.79% (active),16.2%,16%,68.6%,28.3%,19.5%,14.9%,33.2%,60.9%,12.4%,31.4%,37%,33.1%,26.5%,17.3%,24.7%,33.6%,24.5%
Cc1cc(N2CCCCCC2)nc(NC2CCCC(Nc3ccnc4cc(Cl)ccc34)C2)n1 (stereo not given),-65.8% (active),-57% (active),-85.3% (active),-24.8% (active),-63.9% (active),-82.8% (active),-47.1% (active),-78.6% (active),-51.3% (active),-72.2% (active),-50.3% (active),-85.1% (active),-87.7% (active),-76.9% (active),-56.8% (active),-95.9% (active),-80.3% (active),-75.5% (active)
COc1ccc(CCNc2nc3c(c(=O)n(Cc4ccc(Br)cc4)c(=O)n3C)n2C)cc1OC,98.9%,78.5%,90.5%,94%,80.1%,94.9%,83.2%,98.4%,91.1%,82.9%,66.2%,86.5%,99.2%,99.5%,94.4%,90.5%,101%,100%
CCn1c(O)c(/C=N/NC(=O)C(C)c2ccc(CC(C)C)cc2)sc1=S (stereo not given),26.3%,1.77% (active),22.6%,52%,56.7%,45.3%,24.1%,1.8% (active),17.8%,5.41% (active),38%,11.5%,-44.4% (active),27.3%,20.5%,11.6%,29.5%,18.7%
O=C1c2cc3c(cc2-c2c1c1ccc(Cl)cc1c(=O)n2CCCN1CCOCC1)OCO3,4.71% (active),60.8%,70.9%,109%,91.9%,33.4%,82.6%,86.5%,108%,45.9%,28.6%,59.6%,85.4%,57.2%,18.5%,56.3%,74.4%,75.2%
FC(F)(F)c1[nH]ncc1-c1nc2ccc3n[nH]c(C#Cc4cccnc4)c3c2c2c1CCCC2,14.2%,47.7%,45.5%,67.3%,80.5%,27.8%,17.8%,54.2%,13.8%,72.1%,48.8%,10.3%,47.8%,19.2%,33.9%,9.04% (active),50.4%,22.7%
Cc1cc(N2CCOCC2)nc(N[C@@H]2CCC[C@H](Nc3ccnc4cc(Cl)ccc34)C2)n1,-36.9% (active),-45.6% (active),5.36% (active),49.4%,35.5%,64.4%,26.4%,22.6%,-11.1% (active),18.2%,-56.6% (active),26%,-83% (active),-1.97% (active),5.31% (active),-6.15% (active),11.2%,20.6%
C=C1c2nc3ccccc3n2C=C(c2ccc(Cl)cc2)N1Cc1ccc(OC)cc1,-2.2% (active),30.9%,91.1%,72.1%,71.6%,85.8%,55.2%,85.4%,104%,62.7%,48%,97.8%,97.9%,92.7%,54%,63.5%,80.4%,95.4%
CCc1c(Nc2ccccc2C)nc(N)[nH]c1=O,85.9%,104%,119%,92.3%,107%,109%,93.4%,110%,115%,109%,114%,102%,106%,106%,97%,98.4%,101%,104%
Cn1c(=O)[nH]c(=O)c2nc(CCC(=O)NCCC(=O)O)c(=O)[nH]c21,113%,111%,101%,106%,106%,101%,98.6%,113%,89.8%,105%,98.8%,105%,101%,101%,103%,109%,98.3%,102%
O=C1Nc2c(ccc(Cl)c2Cl)/C1=C\c1cc(C(F)(F)F)cc(C(F)(F)F)c1,-41.1% (active),25.6%,27.1%,-28.8% (active),9.67% (active),59.9%,3.13% (active),-34.2% (active),-37.6% (active),8.35% (active),-0.235% (active),14.9%,-53.4% (active),-77.6% (active),-3.68% (active),-61.3% (active),12.8%,-74.6% (active)
